Source: article PMC7862700, “An all-to-all approach to the identification of sequence-specific readers for epigenetic DNA modifications on cytosine”

How the values were obtained:
Test in all cases: DAPPL (digital affinity profiling via proximity ligation, sequencing); 10 mM Tris-HCl pH 7.5, 50 mM NaCl, 1 mM DTT, 4% glycerol, room temperature, 30 min; GST-TFs on glutathione beads, 16-mer random dsDNA library, 0.1% formaldehyde crosslink after washing; high values mean tight binding
Settings in all cases: protein: recombinant; tags: N-terminal GST; dsDNA, one strand shown
ERF = molecular target: T1, ERF (Homo sapiens, UniProt P50548 1-548)
T1 sequence: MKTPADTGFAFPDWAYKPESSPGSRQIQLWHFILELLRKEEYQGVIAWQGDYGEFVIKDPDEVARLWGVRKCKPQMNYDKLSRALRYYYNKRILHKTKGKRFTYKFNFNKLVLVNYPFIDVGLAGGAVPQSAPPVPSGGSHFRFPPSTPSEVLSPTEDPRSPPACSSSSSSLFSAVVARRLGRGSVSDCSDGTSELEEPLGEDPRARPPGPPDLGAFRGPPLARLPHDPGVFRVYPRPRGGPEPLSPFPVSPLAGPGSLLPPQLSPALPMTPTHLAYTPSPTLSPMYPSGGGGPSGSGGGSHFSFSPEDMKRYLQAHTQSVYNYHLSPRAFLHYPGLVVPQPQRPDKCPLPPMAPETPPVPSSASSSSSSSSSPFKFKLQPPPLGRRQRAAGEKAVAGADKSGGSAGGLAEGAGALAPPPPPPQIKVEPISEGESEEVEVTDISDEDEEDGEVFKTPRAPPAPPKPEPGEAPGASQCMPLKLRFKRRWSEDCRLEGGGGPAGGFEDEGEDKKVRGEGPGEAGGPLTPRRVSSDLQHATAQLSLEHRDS
In short: (§1)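 Human transcription factors carrying a GST fusion were produced in yeast, bound to glutathione beads, tagged with DNA barcodes and pooled together with a tag-only sample. Each pool was held with 200 nmole of a random double-stranded 16-mer DNA library in Tris/NaCl/DTT/glycerol buffer for 30 min at room temperature, then washed, crosslinked in 0.1% formaldehyde, proximity-ligated with BsaI/T4 ligase (1 h, 37 °C), PCR-amplified and sequenced on an Illumina NextSeq500. Binding signal is the read frequency of each hexamer for a given factor divided by its frequency in the tag-only sample.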

ETV3L = molecular target: T2, ETV3L (Homo sapiens, UniProt Q6ZN32 1-361)
T2 sequence: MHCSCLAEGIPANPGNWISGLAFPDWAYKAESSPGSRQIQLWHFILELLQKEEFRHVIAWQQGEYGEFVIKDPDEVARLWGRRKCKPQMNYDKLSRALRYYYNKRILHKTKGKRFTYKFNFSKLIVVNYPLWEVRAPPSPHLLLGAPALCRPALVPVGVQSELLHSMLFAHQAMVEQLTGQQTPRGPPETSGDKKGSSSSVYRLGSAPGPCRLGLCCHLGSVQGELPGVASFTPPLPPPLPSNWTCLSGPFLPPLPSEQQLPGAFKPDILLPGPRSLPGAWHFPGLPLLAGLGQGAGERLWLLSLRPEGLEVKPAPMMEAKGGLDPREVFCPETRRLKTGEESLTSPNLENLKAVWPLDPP
In short: as §1

ETS2 = molecular target: T3, ETS2 (Homo sapiens, UniProt P15036 1-469)
T3 sequence: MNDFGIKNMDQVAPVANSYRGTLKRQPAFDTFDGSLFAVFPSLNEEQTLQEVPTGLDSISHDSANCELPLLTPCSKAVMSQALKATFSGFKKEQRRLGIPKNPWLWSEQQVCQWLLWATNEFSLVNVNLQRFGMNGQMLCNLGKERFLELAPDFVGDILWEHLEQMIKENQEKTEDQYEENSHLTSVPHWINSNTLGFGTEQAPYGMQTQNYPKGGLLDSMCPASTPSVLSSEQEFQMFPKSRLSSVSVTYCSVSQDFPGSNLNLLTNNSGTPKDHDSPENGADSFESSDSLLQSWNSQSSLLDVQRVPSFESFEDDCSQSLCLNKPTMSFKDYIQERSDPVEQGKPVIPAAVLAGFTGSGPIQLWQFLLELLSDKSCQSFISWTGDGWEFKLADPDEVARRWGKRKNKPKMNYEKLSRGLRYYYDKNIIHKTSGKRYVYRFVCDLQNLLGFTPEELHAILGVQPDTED
In short: as §1

SPDEF = molecular target: T4, SPDEF (Homo sapiens, UniProt O95238 1-335)
T4 sequence: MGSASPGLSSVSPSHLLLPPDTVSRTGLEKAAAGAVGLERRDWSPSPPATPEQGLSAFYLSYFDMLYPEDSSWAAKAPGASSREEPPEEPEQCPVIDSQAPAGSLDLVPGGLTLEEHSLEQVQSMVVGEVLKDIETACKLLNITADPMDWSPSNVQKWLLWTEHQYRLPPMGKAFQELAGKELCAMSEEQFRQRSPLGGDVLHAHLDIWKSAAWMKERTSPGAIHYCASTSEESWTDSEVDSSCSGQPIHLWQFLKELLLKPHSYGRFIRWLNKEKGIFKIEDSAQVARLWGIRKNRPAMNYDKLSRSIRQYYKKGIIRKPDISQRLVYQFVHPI
In short: as §1

ETV7 = molecular target: T5, ETV7 (Homo sapiens, UniProt Q9Y603 1-341)
T5 sequence: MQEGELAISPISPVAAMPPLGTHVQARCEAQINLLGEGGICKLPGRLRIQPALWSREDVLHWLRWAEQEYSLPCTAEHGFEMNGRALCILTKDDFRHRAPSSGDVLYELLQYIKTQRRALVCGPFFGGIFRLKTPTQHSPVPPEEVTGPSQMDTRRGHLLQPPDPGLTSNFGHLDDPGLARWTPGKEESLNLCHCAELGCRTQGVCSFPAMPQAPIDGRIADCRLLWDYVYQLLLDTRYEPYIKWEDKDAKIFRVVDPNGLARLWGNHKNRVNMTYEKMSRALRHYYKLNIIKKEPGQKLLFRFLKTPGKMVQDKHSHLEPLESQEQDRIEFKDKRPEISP
In short: as §1

ELF5 = molecular target: T6, ELF5 (Homo sapiens, UniProt Q9UKW6-2 1-255)
T6 sequence: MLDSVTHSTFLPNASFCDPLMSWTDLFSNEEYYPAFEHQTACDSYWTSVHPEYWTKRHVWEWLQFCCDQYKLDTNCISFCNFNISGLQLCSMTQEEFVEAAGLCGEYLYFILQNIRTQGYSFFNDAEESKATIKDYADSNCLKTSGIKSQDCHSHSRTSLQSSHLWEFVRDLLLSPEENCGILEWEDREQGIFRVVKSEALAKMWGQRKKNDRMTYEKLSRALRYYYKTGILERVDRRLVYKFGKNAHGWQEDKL
In short: as §1

ETV3 = molecular target: T7, ETV3 (Homo sapiens, UniProt P41162-2 1-143)
T7 sequence: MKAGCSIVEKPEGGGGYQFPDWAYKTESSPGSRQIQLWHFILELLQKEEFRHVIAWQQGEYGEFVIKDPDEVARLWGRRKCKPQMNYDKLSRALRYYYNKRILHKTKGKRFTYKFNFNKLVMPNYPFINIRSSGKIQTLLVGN
In short: as §1

ETV6 = ETV6 (Homo sapiens, UniProt P41212 1-452)
Sequence of ETV6 (P41212 whole entry): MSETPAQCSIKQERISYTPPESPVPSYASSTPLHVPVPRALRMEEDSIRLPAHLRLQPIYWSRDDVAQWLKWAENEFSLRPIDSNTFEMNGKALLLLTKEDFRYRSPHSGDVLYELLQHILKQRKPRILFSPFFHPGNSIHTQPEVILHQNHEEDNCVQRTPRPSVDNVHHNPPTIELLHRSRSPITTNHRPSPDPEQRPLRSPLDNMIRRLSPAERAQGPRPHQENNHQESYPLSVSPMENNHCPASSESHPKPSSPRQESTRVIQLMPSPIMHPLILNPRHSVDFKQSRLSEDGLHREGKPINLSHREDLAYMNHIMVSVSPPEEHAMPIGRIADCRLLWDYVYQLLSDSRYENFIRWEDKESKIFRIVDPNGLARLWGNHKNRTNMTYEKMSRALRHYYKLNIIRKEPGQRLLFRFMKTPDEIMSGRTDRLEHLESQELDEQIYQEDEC
In short: as §1

For ACTAGC, which binding signal (ERF) is on record?
Its binding signal is 1.19 fold enrichment (6-mer frequency, TF over GST control).

And the binding signal (ETV3L)?
The binding signal was 1.16 fold enrichment (6-mer frequency, TF over GST control).

And the binding signal (ETS2)?
The binding signal was 1.16 fold enrichment (6-mer frequency, TF over GST control).

And the binding signal (SPDEF)?
Its binding signal is 1.15 fold enrichment (6-mer frequency, TF over GST control).

And the binding signal (ETV7)?
Its binding signal is 1.16 fold enrichment (6-mer frequency, TF over GST control).

What about the binding signal (ELF5) of the same sequence?
The binding signal was 1.13 fold enrichment (6-mer frequency, TF over GST control).

And the binding signal (ETV3)?
Its binding signal is 1.15 fold enrichment (6-mer frequency, TF over GST control).

What about the binding signal (ETV6) of the same sequence?
The binding signal was 1.2 fold enrichment (6-mer frequency, TF over GST control).

Which binding signal (ERF) does the source give for TAATAC here?
The binding signal was 1.14 fold enrichment (6-mer frequency, TF over GST control).

And the binding signal (ETV3L)?
The binding signal was 1.1 fold enrichment (6-mer frequency, TF over GST control).

And the binding signal (ETS2)?
The binding signal was 1.12 fold enrichment (6-mer frequency, TF over GST control).

What about the binding signal (SPDEF) of the same sequence?
Its binding signal is 1.12 fold enrichment (6-mer frequency, TF over GST control).

And the binding signal (ETV7)?
Its binding signal is 1.11 fold enrichment (6-mer frequency, TF over GST control).

What about the binding signal (ELF5) of the same sequence?
Its binding signal is 1.09 fold enrichment (6-mer frequency, TF over GST control).

And the binding signal (ETV3)?
The binding signal was 1.03 fold enrichment (6-mer frequency, TF over GST control).

And the binding signal (ETV6)?
Its binding signal is 1.12 fold enrichment (6-mer frequency, TF over GST control).

ATCTCT was tested. Which binding signal (ERF) did it give?
Its binding signal is 1.38 fold enrichment (6-mer frequency, TF over GST control).

What about the binding signal (ETV3L) of the same sequence?
Its binding signal is 1.27 fold enrichment (6-mer frequency, TF over GST control).

And the binding signal (ETS2)?
The binding signal was 1.29 fold enrichment (6-mer frequency, TF over GST control).

And the binding signal (SPDEF)?
Its binding signal is 1.18 fold enrichment (6-mer frequency, TF over GST control).

And the binding signal (ETV7)?
Its binding signal is 1.14 fold enrichment (6-mer frequency, TF over GST control).

What about the binding signal (ELF5) of the same sequence?
Its binding signal is 1.25 fold enrichment (6-mer frequency, TF over GST control).

What about the binding signal (ETV3) of the same sequence?
Its binding signal is 1.25 fold enrichment (6-mer frequency, TF over GST control).

What about the binding signal (ETV6) of the same sequence?
Its binding signal is 1.27 fold enrichment (6-mer frequency, TF over GST control).

Which results are given for TTTGCT?
binding signal (ERF): 1.39 fold enrichment (6-mer frequency, TF over GST control); binding signal (ETV3L): 1.22 fold enrichment (6-mer frequency, TF over GST control); binding signal (ETS2): 1.32 fold enrichment (6-mer frequency, TF over GST control); binding signal (SPDEF): 1.16 fold enrichment (6-mer frequency, TF over GST control); binding signal (ETV7): 1.38 fold enrichment (6-mer frequency, TF over GST control); binding signal (ELF5): 1.16 fold enrichment (6-mer frequency, TF over GST control); binding signal (ETV3): 1.24 fold enrichment (6-mer frequency, TF over GST control); binding signal (ETV6): 1.14 fold enrichment (6-mer frequency, TF over GST control)

What does the source list for TTTTGG?
binding signal (ERF): 1.47 fold enrichment (6-mer frequency, TF over GST control); binding signal (ETV3L): 1.48 fold enrichment (6-mer frequency, TF over GST control); binding signal (ETS2): 1.55 fold enrichment (6-mer frequency, TF over GST control); binding signal (SPDEF): 1.36 fold enrichment (6-mer frequency, TF over GST control); binding signal (ETV7): 1.43 fold enrichment (6-mer frequency, TF over GST control); binding signal (ELF5): 1.34 fold enrichment (6-mer frequency, TF over GST control); binding signal (ETV3): 1.36 fold enrichment (6-mer frequency, TF over GST control); binding signal (ETV6): 1.42 fold enrichment (6-mer frequency, TF over GST control)

What does the source list for TTGATG?
binding signal (ERF): 1.66 fold enrichment (6-mer frequency, TF over GST control); binding signal (ETV3L): 1.59 fold enrichment (6-mer frequency, TF over GST control); binding signal (ETS2): 1.58 fold enrichment (6-mer frequency, TF over GST control); binding signal (SPDEF): 1.51 fold enrichment (6-mer frequency, TF over GST control); binding signal (ETV7): 1.45 fold enrichment (6-mer frequency, TF over GST control); binding signal (ELF5): 1.6 fold enrichment (6-mer frequency, TF over GST control); binding signal (ETV3): 1.43 fold enrichment (6-mer frequency, TF over GST control); binding signal (ETV6): 1.57 fold enrichment (6-mer frequency, TF over GST control)

With CTTTTT as the sequence, how does the binding signal (ERF) read?
Its binding signal is 1.31 fold enrichment (6-mer frequency, TF over GST control).

And the binding signal (ETV3L)?
The binding signal was 1.35 fold enrichment (6-mer frequency, TF over GST control).

What about the binding signal (ETS2) of the same sequence?
Its binding signal is 1.31 fold enrichment (6-mer frequency, TF over GST control).

And the binding signal (SPDEF)?
Its binding signal is 1.32 fold enrichment (6-mer frequency, TF over GST control).

And the binding signal (ETV7)?
Its binding signal is 1.37 fold enrichment (6-mer frequency, TF over GST control).

And the binding signal (ELF5)?
The binding signal was 1.31 fold enrichment (6-mer frequency, TF over GST control).

And the binding signal (ETV3)?
The binding signal was 1.24 fold enrichment (6-mer frequency, TF over GST control).

What about the binding signal (ETV6) of the same sequence?
The binding signal was 1.3 fold enrichment (6-mer frequency, TF over GST control).
